12-LOX inh – Primary qHTS assay for inhibitors of human arachidonate 12S-lipoxygenase (ALOX12): Round 2; purified 12hLO, xylenol orange hydroperoxide absorbance; Potency, µM (top dose mostly 108 µM), usual class: inhibitors; 1.1% of 580,000 active; AID 1671190, 2021
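Purified human 12hLO (150 nM final) in 25 mM Hepes, 0.01% Triton X-100, pH 7.0 was preincubated 15 min at room temperature with compound. Then 40 uM arachidonic acid was added, 30 min. Hydroperoxide was read by Fe-XO absorbance ratio 573/405 nm.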
BAZ2B block – qHTS Assay for Inhibitors of BAZ2B; Potency, µM (series often up to 114 µM), hits mostly inhibitors; AID 504333, 2011; Bromodomain adjacent to zinc finger domain protein 2B (Homo sapiens), Q9UIF8; AlphaScreen BAZ2B-H3K14Ac peptide displacement; 4.4% of 360,000 active; also: nearly all actives have a fitted effect of over 60% in size
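AlphaScreen luminescence quantifies BAZ2B engagement of H3K14Ac peptide; the protein and biotinylated peptide are both at 50 nM final, buffer PBS pH 7.4 with 0.01% Tween-20, all steps at room temperature.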
HP1b binding inh – HTS for Inhibitors of HP1-beta Chromodomain Interactions with Methylated Histone Tails; AlphaScreen HP1-beta / biotin-H3K9me3 peptide binding; Potency, µM (series often up to 114 µM), most hits filed as inhibitors; 0.56% of 390,000 active; AID 540317, 2011; also: nearly all actives have a fitted effect of over 70% in size
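Compound inhibition of the preformed complex between 50 nM HP1-beta and 50 nM biotinylated H3K9me3 peptide was read by AlphaScreen. Buffer was PBS pH 7.4 with 0.01% Tween-20. Incubations ran 30 min at room temperature, with 10 ug/mL donor/acceptor beads.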
PLK1 PBD block – qHTS for Inhibitors of PLK1-PDB (polo-like kinase 1 - polo-box domain): Primary Screen | Plk1 PBD binding of FITC phosphopeptide, fluorescence polarization | Potency, µM, usual class: inhibitors | 2.8% of 360,000 active; also: series mostly up to about 57 µM; nearly all actives have a fitted effect of over 65% in size
JMJD2A Tudor inh – qHTS Assay for Inhibitors of JMJD2A-Tudor Domain; AlphaScreen JMJD2A-Tudor / H3K4me3 peptide binding; Potency, µM (doses to about 114 µM), actives largely listed as inhibitors; AID 504339, 2011; 4.4% of 390,000 active; Lysine-specific demethylase 4A (Homo sapiens), O75164; also: nearly all actives have a fitted effect of over 50% in size
G9a inh – qHTS Assay for Inhibitors of Histone Lysine Methyltransferase G9a; Histone-lysine N-methyltransferase EHMT2 (Homo sapiens), Q96KQ7; G9a H3K9 monomethylation, AlphaScreen, 2 h; Potency, µM (top dose mostly 102 µM), most hits filed as inhibitors; 8.8% of 350,000 active; AID 504332, 2011; also: nearly all actives have a fitted effect of over 75% in size
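Signal arises when biotinylated H3K9 peptide, once monomethylated, bridges streptavidin donor and antibody-captured acceptor beads. Enzyme at 20 nM was preincubated 15 min with test compounds; peptide 500 nM and SAM 20 uM then reacted for 2 h.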
Large screens that a line does not name were inactive. Compounds with a hit are over-represented: about 9% of the library has one in this group of screens. Calls follow the shape of the dose curve; as a rule, active = well fitted curve in the direction sought with a large enough effect; inconclusive = small, poorly fitted or top-dose-only effect, or another doubt; inactive = no such curve, though single readings can be large; an effect the other way counts as inactive or inconclusive.

COc1ccccc1CNCC(c1ccccc1)c1ccccc1	12-LOX inh 2.5µM, BAZ2B block 50µM, G9a inh 40µM (no result: HP1b binding inh, PLK1 PBD block, JMJD2A Tudor inh)
O=C(COc1ccc(F)cc1)Nc1nc(-c2ccccn2)cs1	BAZ2B block inconclusive, PLK1 PBD block inconclusive, JMJD2A Tudor inh 79µM, G9a inh 45µM
CCOCCOC(=O)COc1ccc2c(=O)c(Oc3ccccc3Cl)coc2c1	none (no result: BAZ2B block, HP1b binding inh, PLK1 PBD block, JMJD2A Tudor inh, G9a inh)
COC(=O)c1ccc2c(=O)n(CCCCCC(=O)O)c(=S)[nH]c2c1	JMJD2A Tudor inh 50µM, G9a inh 45µM
CC(=NNc1nc2ccccc2s1)c1ncccn1	JMJD2A Tudor inh 45µM (no result: BAZ2B block, G9a inh)
CN(Cc1ccccc1)Cc1nc2c(c(=O)n(C)c(=O)n2C)n1CCCc1ccccc1	none
Cc1c(C(=O)O)oc2ccc3c(c12)C(O)CC(C)(C)O3 (configuration not stated)	12-LOX inh inconclusive
O=c1nc(N2CCOCC2)ccn1-c1nc(-c2ccccc2)oc1-c1ccccc1	G9a inh inconclusive
S=C(NCCCn1ccnc1)Nc1ccc(Cl)cc1Cl	BAZ2B block 50µM
N#Cc1ccc(C(=O)OCc2cccc(S(=O)(=O)N3CCOCC3)c2)cc1	JMJD2A Tudor inh inconclusive, G9a inh 14.1µM
CC(C)c1ccc(OCC(O)CN2CCN(c3ccc(F)cc3)CC2)cc1 (configuration not stated)	JMJD2A Tudor inh 79µM, G9a inh 10µM (no result: PLK1 PBD block)
COc1ccccc1NC(=O)N1CCN(Cc2ccc3c(c2)OCO3)CC1	BAZ2B block 50µM, HP1b binding inh inconclusive, JMJD2A Tudor inh 4µM (no result: G9a inh)
CC1(C)Cc2ccccc2C(CSc2ccccc2C(=O)O)=N1	BAZ2B block 50.1µM, JMJD2A Tudor inh 56.2µM (no result: G9a inh)
Cc1ccc(-n2c(Cc3cccn3C)nnc2SCC(=O)Nc2nnc(C)s2)cc1	none
O=S1(=O)CC(N2CCSCC2)CN1Cc1cn(Cc2ccccc2)nn1 (configuration not stated)	12-LOX inh inconclusive (no result: BAZ2B block, HP1b binding inh, JMJD2A Tudor inh, G9a inh)
COC(=O)c1cc(C(=O)c2cc(F)ccc2O)cn2c(=O)c3c(C)c(C)sc3nc12	PLK1 PBD block inconclusive, JMJD2A Tudor inh 40µM, G9a inh inconclusive
CCC(Cc1ccccc1)n1c(=S)[nH]c2ccccc2c1=O (configuration not stated)	12-LOX inh inconclusive
CCCCOC(=O)c1ccc(OC(=O)c2sc3ncn(Cc4cccc(F)c4)c(=O)c3c2C)cc1	none (no result: PLK1 PBD block)
O=C(NC[C@H]1Cn2ccnc2CO1)c1cc(F)cc(F)c1	none (no result: BAZ2B block, HP1b binding inh, PLK1 PBD block, JMJD2A Tudor inh, G9a inh)
O=[N+]([O-])c1ccc(S(=O)(=O)c2cccc(C(F)(F)F)c2)nc1	PLK1 PBD block 2.7µM (no result: 12-LOX inh, BAZ2B block, G9a inh)
Cn1c(=S)[nH]c2[nH]c(=O)cnc2c1=O	JMJD2A Tudor inh 89µM, G9a inh inconclusive
Cc1cc(Cl)c2oc(C(=O)N(C)CC3CCOCC3)c(C)c2c1	PLK1 PBD block 27µM, JMJD2A Tudor inh inconclusive
Cc1ccc2nc(CCc3nc4ccc(C)cc4o3)oc2c1	PLK1 PBD block 6µM, JMJD2A Tudor inh inconclusive (no result: BAZ2B block)
C[C@H](CO)N1C[C@H](C)[C@@H](CN(C)C(=O)Nc2ccc(C(F)(F)F)cc2)Oc2ccc(NC(=O)Nc3ccc(C(F)(F)F)cc3)cc2C1=O	none (no result: BAZ2B block, G9a inh)
Cc1ccc(Cl)cc1NC(=O)c1cnc(N2CCCCC2)c2ccccc12	none (no result: PLK1 PBD block)
CC(=O)OCCn1c(=O)c2cc3c(=O)n(CCOC(C)=O)c(=O)c3cc2c1=O	PLK1 PBD block 12µM (no result: BAZ2B block)
O=C(NCCN1CCOCC1)c1ccc2ccccc2n1	none
Oc1cc2c(c(Cl)c1O)CCNCC2c1ccccc1 (configuration not stated)	12-LOX inh inconclusive, JMJD2A Tudor inh 44.7µM, G9a inh 10.6µM (no result: BAZ2B block)
Cc1ccc(NC(=O)CNCc2ccccc2Cl)cc1S(=O)(=O)N(C)C	12-LOX inh inconclusive, BAZ2B block 50µM, HP1b binding inh 32µM, JMJD2A Tudor inh 3.2µM
